# DT40 TDP1 no CPT – qHTS for Inhibitors of human tyrosyl-DNA phosphodiesterase 1 (TDP1): qHTS in cells in absence of CPT; DT40 Tdp1-/- hTDP1 cells, no CPT, ATP luminescence, 48 h; Potency, µM (series often up to 46.2 µM), for the others: at the highest dose activity change, negative = growth inhibition, hits mostly inhibitors; hit rate 15% among 420,000; AID 686978, 2013; also: potency is read from the fitted curve at half-maximal effect; nearly all actives have a fitted effect of over 55% in size
#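 Cells were dispensed at 400 per well, compounds added by pin tool, plates incubated ≥48 hr at 37 °C, then CellTiter-Glo added for 30 min at room temperature before luminescence reading. Line: DT40 Tdp1-/- complemented with hTDP1; camptothecin omitted.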
# TDP1 inh – qHTS Assay for Inhibitors of Tyrosyl-DNA Phosphodiesterase (TDP1) | Tyrosyl-DNA phosphodiesterase 1 (Homo sapiens), Q9NUW8 | Potency, µM (top dose mostly 130 µM), for inactives: at the top dose activity change, negative = inhibition, most hits filed as inhibitors | AID 485290, 2010 | recombinant TDP1, AlphaScreen DNA substrate cleavage | hit rate 0.28% among 350,000; also: potency is read from the fitted curve at half-maximal effect; nearly all actives have a fitted effect of over 40% in size
# Target sequence (Q9NUW8 whole entry, looked up): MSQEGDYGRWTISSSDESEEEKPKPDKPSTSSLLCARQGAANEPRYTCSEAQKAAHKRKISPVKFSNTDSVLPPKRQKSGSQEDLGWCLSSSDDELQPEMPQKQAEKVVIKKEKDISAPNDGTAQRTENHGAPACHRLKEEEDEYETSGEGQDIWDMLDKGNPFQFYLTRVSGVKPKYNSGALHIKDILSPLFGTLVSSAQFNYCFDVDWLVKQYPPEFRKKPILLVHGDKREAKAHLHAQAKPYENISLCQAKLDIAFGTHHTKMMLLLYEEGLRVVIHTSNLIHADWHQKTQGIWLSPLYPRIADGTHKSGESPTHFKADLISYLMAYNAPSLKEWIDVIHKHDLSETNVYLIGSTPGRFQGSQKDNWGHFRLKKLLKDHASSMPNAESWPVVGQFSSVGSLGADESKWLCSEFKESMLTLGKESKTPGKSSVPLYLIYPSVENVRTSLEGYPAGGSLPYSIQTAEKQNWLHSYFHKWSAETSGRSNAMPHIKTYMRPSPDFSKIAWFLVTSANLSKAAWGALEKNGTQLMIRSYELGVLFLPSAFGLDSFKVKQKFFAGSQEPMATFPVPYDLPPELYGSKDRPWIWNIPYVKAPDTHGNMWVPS
#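 Enzyme-compound mixtures sat 15 min at room temperature, followed by a 5 min reaction with 15 nM final substrate and 10 min with AlphaScreen beads. Recombinant human Tdp1 was used at 1 nM final.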
# CtBP-E1A blk – qHTS Assay for Inhibitors of the CtBP/E1A Interaction. AID 651724, 2012. hit rate 0.49% among 340,000. activity change, % (concentration not given with the values). AlphaScreen GST-E1A/His-CtBP binding, 1536-well; hits give low values. CtBP / adenovirus E1A interaction (AlphaScreen); in the data active = activity change below about -65%; inconclusive = mostly about -30% to -63%
#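 GST-E1A and His-tagged CtBP (125 nM each as 5X stock) were preincubated with pin-transferred compound for 2 h at 37 °C in the dark, then glutathione donor and nickel acceptor beads were added for 1 h before AlphaScreen reading.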
# Six1-Eya2 blk – qHTS Assay for Inhibitors of the Six1/Eya2 Interaction; Homeobox protein SIX1 (Homo sapiens) + Protein phosphatase EYA2 (Homo sapiens), …; hit rate 0.56% among 360,000; AlphaScreen GST-Six1/His-Eya2 binding, biochemical; hits give low values; activity change, % (no concentration beside the values); in the data active = activity change below about -65%; inconclusive = mostly about -30% to -63%
#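 AlphaScreen luminescence read after one hour at 37 °C in darkness. Pin-transferred compounds met GST-Six1 and His-Eya2 protein (5X stock 250 nM/500 nM) plus glutathione donor and Ni-chelate acceptor beads (5X, 50 ug/mL).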
# TDP1 cell CPT – qHTS for Inhibitors of human tyrosyl-DNA phosphodiesterase 1 (TDP1): qHTS in cells in presence of CPT; hit rate 12% among 420,000; Potency, µM (highest dose often 46.2 µM), without a hit: top-dose activity change, negative = growth inhibition, usual class: inhibitors; chicken DT40 Tdp1-/-;hTDP1 cells + 20 nM CPT, ATP luminescence, 48 h; also: potency is read from the fitted curve at half-maximal effect; nearly all actives have a fitted effect of over 55% in size
#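 Cell growth measured by CellTiter-Glo luminescence after a minimum 48 h, 37 C compound exposure with 20 nM CPT in Tdp1-knockout DT40 cells stably expressing hTDP1, seeded 400/well; qHTS titration format.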
# IL-1B inflam inh – qHTS for Inhibitors of Inflammasome Signaling: IL-1-beta AlphaLISA Primary Screen; THP-1 LPS/ATP IL-1B secretion, AlphaLISA, 16 h; hits give low values; activity change, % at 57.5 µM; hit rate 4.7% among 360,000; in the data active = activity change below about -50%; inconclusive = mostly about -30% to -49%
#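 Secreted IL-1B measured by AlphaLISA bead assay after 16 h compound exposure of THP-1 cells; compounds (final up to 57.5 uM) added 1 h before LPS (250 ng/mL) and ATP (1.25 mM) stimulation; lower signal means less secretion.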
# The depositor's hits bear a star; ? = inconclusive; nt = no result given; [ ] = another dose, or the depositor's remark. A selection: hits, their analogues and other compounds. The true share with any hit is near 18%. Unless noted, calls follow the shape of the dose curve; as a rule, active = well fitted curve in the direction sought with a large enough effect; inconclusive = small, poorly fitted or top-dose-only effect, or another doubt; inactive = no such curve, though single readings can be large; an effect the other way counts as inactive or inconclusive. % is scaled to controls: 0 for no effect and ±100 for the full control effect.
SMILES,DT40 TDP1 no CPT,TDP1 inh,CtBP-E1A blk,Six1-Eya2 blk,TDP1 cell CPT,IL-1B inflam inh
Oc1c(C(c2ccccn2)N2CCCCC2)cc(Cl)c2cccnc12 (stereo not given),10µM*,11%,-93*,-92*,18µM*,79
Cc1cccc(CNC(=O)c2cnn(-c3ncc(C)c(-c4ccc(F)cc4)n3)c2C)n1,-25%,nt,nt,nt,-2%[9.04 µM],nt
Cn1c2ccccc2c(=O)c2ccc(-c3ccc4c(c3)OCO4)cc21,13µM*,nt,-2,9,?,-8
COc1ccc(-c2nnc(NC(=O)c3cc(Cl)ccc3Cl)o2)cc1,?,10%,-14,-4,16µM*,30
O=C(/C=C/c1cccc([N+](=O)[O-])c1)c1ccc2c(c1)OCCO2,18µM*,5%,-11,-8,?,0
CC(O)(c1cccc(F)c1)c1nc(/C=C/c2ccccc2)cs1 (stereo not given),?,nt,9,2,18µM*,-4
Nc1ncc(-c2ccc(-c3ccccc3)cc2F)cc1-c1ccccc1F,?,nt,0,0,?,-11
CCOC(=O)CNC(=O)C1CCCN(c2ncccn2)C1 (stereo not given),-7%,6%,?,-83*,29µM*,-7
CC(C(c1ccc2c(c1)OCO2)c1c(N)n(C)c(=O)n(C)c1=O)[N+](=O)[O-] (stereo not given),16µM*,nt,2,6,?,-12
C(=C\c1ccccc1)/CN1CCN(C(c2ccccc2)c2nnnn2C2CCCC2)CC1 (stereo not given),23µM*,nt,-19,-19,18µM*,-5
Cc1ccc(-c2cc(C(=O)N/N=C/c3c[nH]c4ccccc34)[nH]n2)cc1,2.6µM*,5%,-10,-4,2.3µM*,0
O=C(N/N=C/c1cc2ccccc2nc1Cl)c1ccncc1,4.6µM*,2%,21,-29,2.6µM*,102
COc1ccc(C(=O)n2cnc3ccccc32)cc1Br,-6%,nt,4,5,-6%,-9
O=C(Nc1nc(-c2ccccc2)c(-c2ccccc2)o1)c1ccc(F)cc1,8.2µM*,12%,-15,-2,9.2µM*,10
COc1cccc2c(=O)c(C(=O)NCCc3ccccc3)c[nH]c12,?,nt,nt,3,8%,3
O=C(Nc1ccccn1)c1cccc(S(=O)(=O)N2CCCc3ccccc32)c1,?,0%,-10,-1,?,13
Cc1ccccc1CN1CCN(CC(=O)NCc2ccccc2)C1=O,-13%,7%,2,3,-7%,21
COc1ccc(-c2nc(Cn3c(SCc4ccc(C)cc4)nc4ccncc43)c(C)o2)cc1OC,?,1%,-18,-19,?,-19
CCOC(=O)c1ccccc1NC(=O)c1ccccc1NS(C)(=O)=O,?,5%,0,5,?,15
COc1ccc(Cl)cc1NC(=O)Cn1cnc2sc(C)c(S(=O)(=O)N3CCN(c4ccccc4OC)CC3)c2c1=O,7.3µM*,3%,nt,nt,7.3µM*,nt
O=C(NCc1ccccc1)C1=C[C@@H](c2coc3ccccc3c2=O)C[C@@H](OCc2ccc(CO)cc2)O1,9.2µM*,3%,-3,-7,10µM*,-9

# Bioassay records as filed in PubChem BioAssay.
